In all, about 400,000 compounds went through this assay and about 2,100 (0.53%) were called active. Not shown: some 14% with an inconclusive outcome. The rule behind the calls is not given here. This excerpt belongs to a sample that is enriched for actives.
Each compound was assayed against Ataxin-2 (Homo sapiens) (UniProt Q99700) (assay: qHTS for Inhibitors of ATXN expression.).
Sequence of Ataxin-2 (Homo sapiens) (Q99700 whole entry): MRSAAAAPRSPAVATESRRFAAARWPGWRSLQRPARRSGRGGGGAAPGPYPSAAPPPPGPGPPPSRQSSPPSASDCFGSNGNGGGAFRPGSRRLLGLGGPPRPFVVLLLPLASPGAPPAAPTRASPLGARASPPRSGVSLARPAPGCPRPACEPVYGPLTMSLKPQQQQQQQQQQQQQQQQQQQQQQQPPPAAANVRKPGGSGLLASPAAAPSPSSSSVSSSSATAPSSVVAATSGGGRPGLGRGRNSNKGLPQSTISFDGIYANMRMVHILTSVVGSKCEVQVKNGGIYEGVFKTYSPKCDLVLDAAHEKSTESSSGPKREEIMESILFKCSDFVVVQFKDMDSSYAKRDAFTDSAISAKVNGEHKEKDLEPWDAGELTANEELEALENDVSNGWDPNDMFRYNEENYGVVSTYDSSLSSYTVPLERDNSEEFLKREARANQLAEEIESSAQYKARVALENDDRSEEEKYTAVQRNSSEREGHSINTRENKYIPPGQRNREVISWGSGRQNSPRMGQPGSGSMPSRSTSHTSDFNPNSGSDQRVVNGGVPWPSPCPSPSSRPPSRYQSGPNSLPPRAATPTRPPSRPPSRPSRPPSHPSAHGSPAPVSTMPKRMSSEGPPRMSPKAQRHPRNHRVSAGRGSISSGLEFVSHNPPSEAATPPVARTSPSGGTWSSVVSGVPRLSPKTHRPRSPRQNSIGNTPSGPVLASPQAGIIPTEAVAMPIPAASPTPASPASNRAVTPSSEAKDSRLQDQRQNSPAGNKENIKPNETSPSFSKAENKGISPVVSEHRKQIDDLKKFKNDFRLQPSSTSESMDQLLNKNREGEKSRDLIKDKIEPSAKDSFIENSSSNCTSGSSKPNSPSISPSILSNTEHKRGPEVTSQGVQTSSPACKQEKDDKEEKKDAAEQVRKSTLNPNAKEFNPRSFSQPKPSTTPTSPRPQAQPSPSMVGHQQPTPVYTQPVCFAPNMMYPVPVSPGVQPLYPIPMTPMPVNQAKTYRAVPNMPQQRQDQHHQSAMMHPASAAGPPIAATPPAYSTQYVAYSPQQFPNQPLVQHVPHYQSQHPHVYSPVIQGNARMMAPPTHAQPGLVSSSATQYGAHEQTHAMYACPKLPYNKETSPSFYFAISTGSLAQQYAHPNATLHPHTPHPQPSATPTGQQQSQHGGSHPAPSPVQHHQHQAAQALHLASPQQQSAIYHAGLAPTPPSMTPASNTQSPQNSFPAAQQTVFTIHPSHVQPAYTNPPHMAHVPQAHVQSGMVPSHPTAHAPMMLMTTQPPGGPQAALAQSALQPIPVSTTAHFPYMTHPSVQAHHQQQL
Format: functional
In the case of `O=C(CSc1nnc(NC(=O)C2CC2)s1)NCc1cccs1`, the Potency is reported as “inactive”. For `COc1ccc(C(CCN2CCCC(C)C2)c2c(OC)cc(OC)c3c(-c4ccccc4)cc(=O)oc23)cc1` (stereo not given), the Potency was 31.6 µM (active). With `COCCCNC(=O)c1ccc2nc3ccccc3c(=O)n2c1` the Potency was “inactive”. `COc1ccccc1OCCCCN1CCCCC1` was tested, and the Potency was “inactive”. `COC(=O)Cc1cc(=O)oc2cc(O)ccc12` was tested, and the Potency was “inactive”. `O=c1c(O)c(-c2ccc(O)c(O)c2)oc2cc(O)ccc12` was tested, and the Potency was “inactive”. In the case of `Cc1c(CC(=O)NCC(=O)N[C@H](Cc2ccccc2)C(=O)O)c(=O)oc2cc(O)ccc12`, the Potency is reported as “inactive”. With `C=CCNC(=S)Nc1cccc(NC(=S)NCC=C)c1` the Potency was “inactive”. `Cc1c(Cl)cccc1NC(=O)CN1CCN(CCNC=C2C(=O)CC(c3ccccc3)CC2=O)CC1` (stereo not given) was tested, and the Potency was “inactive”. With `CC1(C)Nc2ccccc2C(=O)N1c1ccc(Br)cc1` the Potency was “inactive”. In the case of `O=C(NCc1ccccc1)c1c(Cl)nc(Cl)c(Cl)c1Cl`, the Potency is reported as 39.8 µM (active). In the case of `CC(C)(C)c1cc(CP(=O)(c2ccccc2)c2ccccc2)cc(C(C)(C)C)c1O`, the Potency is reported as “inactive”. With `CC(=O)c1ccc(N2CCN(C(=O)c3ccc(Cn4c(=S)[nH]c5ccc(N6CCOCC6)cc5c4=O)cc3)CC2)cc1` the Potency was “inactive”. With `COc1ccc(C2NS(=O)(=O)N=C2N)cc1` (stereo not given) the Potency was “inactive”. In the case of `CCC(C)(C)c1ccc(OCCCC[n+]2cccc(C)c2C)c(C(C)(C)CC)c1`, the Potency is reported as 31.6 µM (active). `COC(=O)c1ccc(C2C(C#N)=C(N)Oc3cc(O)ccc32)cc1` (stereo not given) was tested, and the Potency was “inactive”. In the case of `NC(=O)c1cc(-c2ccccc2)nc2ccc(Br)cc12`, the Potency is reported as “inactive”. In the case of `Cc1cc(NC(=O)CCC(=O)N(C(C(=O)NC(C)(C)C)c2ccccc2Cl)C(C)(C)C)no1` (stereo not given), the Potency is reported as “inactive”. With `Nc1nc(O)cc(N=Nc2ccc(O)cc2)n1` the Potency was 17.8 µM (active). In the case of `COc1ccccc1C1C=C(c2ccc(F)cc2)Nc2nc(-c3ccc(Cl)cc3)nn21` (stereo not given), the Potency is reported as “inactive”. `Cc1ccc(C(=O)NCC(=O)N/N=C/c2cccs2)cc1[N+](=O)[O-]` was tested, and the Potency was “inactive”. In the case of `O=C(O)/C=C\C(=O)Nc1ccc(OC(F)F)cc1`, the Potency is reported as “inactive”. In the case of `Cc1cc2nn(-c3ccc(Cl)cc3)nc2cc1N`, the Potency is reported as “inactive”. With `CC(=O)c1ccc(OCC(=O)OC(C)C(=O)NC2CCCCC2)cc1` (stereo not given) the Potency was “inactive”. For `CC1(c2ccccc2)NC(=O)N(CC(=O)NCc2cccc(Cl)c2)C1=O` (stereo not given), the Potency was “inactive”. `COCC(C)NC(=O)c1cc(-c2ccc(O)cc2)on1` (stereo not given) was tested, and the Potency was “inactive”. `Oc1nc2ccccc2nc1/C=C/c1ccc(Cl)cc1` was tested, and the Potency was “inactive”. `NC(COCc1ccccc1)c1csc(NC(=O)Nc2cccc(C(F)(F)F)c2)n1` (stereo not given) was tested, and the Potency was 39.8 µM (active). For `CCOC(=O)N1CCN(C(=O)c2cccn3c(=O)c4cc(Br)ccc4nc23)CC1`, the Potency was “inactive”. In the case of `Cn1c(N)c(C(=O)COC(=O)CCOc2ccc(C(C)(C)C)cc2)c(=O)n(C)c1=O`, the Potency is reported as “inactive”. For `O=C1CN2CCC1C/C2=C\c1ccnc2c(Cl)cccc12` (stereo not given), the Potency was “inactive”. In the case of `Cc1cccc2cc3c(N)c(C(=O)N4CCc5ccccc54)sc3nc12`, the Potency is reported as “inactive”. `O=C(CC(=O)N/N=C/c1c(F)cccc1Cl)NCCc1ccccc1` was tested, and the Potency was “inactive”. For `COc1cc(/C=C2/CCC/C(=C\c3cc(O)c(OC)c(Cl)c3)C2=O)cc(Cl)c1O`, the Potency was 39.8 µM (active). With `COc1cccc2c1C(=O)c1c(O)c3c(c(O)c1C2=O)CC(O)(C(C)=NNC(=O)c1ccc(Cl)c(Cl)c1)CC3OC1CC(N)C(O)C(C)O1` (stereo not given) the Potency was 2.67 µM (active). In the case of `CCN(CC)c1ccc(/C=N\NC(=O)c2cccc3cc[nH]c23)cc1`, the Potency is reported as “inactive”. With `COCCNc1nc(NCc2ccc(C(C)C)cc2)c2sccc2n1` the Potency was 35.5 µM (active). `Cc1cc(-c2nc(-c3ccncc3)no2)ccc1[N+](=O)[O-]` was tested, and the Potency was “inactive”. `Cc1ccc(Nc2nc(N)nc(CCl)n2)c(C)c1` was tested, and the Potency was 14.1 µM (active). With `COc1ccc(S(=O)(=O)N(C)C[C@H]2Oc3c(NC(=O)Nc4ccc(C(F)(F)F)cc4)cccc3C(=O)N([C@H](C)CO)C[C@@H]2C)cc1` the Potency was 22.4 µM (active). For `O=C(c1ccc([N+](=O)[O-])cc1)N1CCC(n2nnc3cc(F)ccc32)CC1`, the Potency was “inactive”. `CCOC(=O)CSc1nnc2n(-c3ccccc3)c(=O)c3c4c(sc3n12)CC(C(C)(C)C)CC4` (stereo not given) was tested, and the Potency was 35.5 µM (active). For `COc1cccc(C2C=C(c3cccs3)Nc3ncnn32)c1OC` (stereo not given), the Potency was “inactive”. With `COc1cc(NC(=O)c2oc3ccccc3c2C)ccc1NC(=O)c1ccco1` the Potency was “inactive”. `Cc1cc(NC(=O)CSc2nc3c(C)cccc3cc2C#N)no1` was tested, and the Potency was “inactive”. For `O=C(COC(=O)c1ccccc1C(=O)c1ccc(Cl)c([N+](=O)[O-])c1)NC1CCCCCC1`, the Potency was 35.5 µM (active). With `COc1ccc(CC(N)c2csc(NC(=O)Nc3ccc(C(C)C)cc3)n2)cc1` (stereo not given) the Potency was 39.8 µM (active). `Fc1ccccc1N1CC(c2ccccc2)C(c2cccs2)=N1` (stereo not given) was tested, and the Potency was “inactive”. In the case of `COc1ccccc1CNc1nc(NCc2ccc(C(C)C)cc2)c2sccc2n1`, the Potency is reported as 31.6 µM (active). With `CCN(CC)C(=O)CSc1nc(-c2ccccc2)ccc1C#N` the Potency was “inactive”. For `COc1ccc(C2C=C(c3ccccc3)Nc3nnnn32)cc1` (stereo not given), the Potency was “inactive”. `CS(=O)(=O)c1ncc(Cl)c(C(=O)Nc2ccc(N3CCOCC3)cc2)n1` was tested, and the Potency was 25.1 µM (active). For `O=C(CNC(=O)c1ccc(Cl)cc1)Nc1ccccc1C(F)(F)F`, the Potency was “inactive”. `COc1ccccc1Oc1ccc(N/C=C/C(=O)c2ccco2)cc1` was tested, and the Potency was “inactive”. For `O=C(COC(=O)c1ccc2[nH]c3c(c2c1)CCCC3)NC1CCS(=O)(=O)C1` (stereo not given), the Potency was “inactive”. In the case of `COc1ccc2c(c1)C(=O)N(c1ccc(C)cc1C)C(=O)C2`, the Potency is reported as 35.5 µM (active). `COc1ccc(CN2COc3ccc4c(C)cc(=O)oc4c3C2)cc1` was tested, and the Potency was “inactive”. In the case of `COc1ccccc1OCCn1c(C)c(C=O)c2ccccc21`, the Potency is reported as “inactive”. With `CC(CCc1ccccc1)NCC(O)c1cccc([N+](=O)[O-])c1` (stereo not given) the Potency was “inactive”. For `Cc1ccc(-n2nc(C)c(NC(=O)CCl)c2C)cc1`, the Potency was 39.8 µM (active). With `Cc1cccc(OCC(=O)Nc2ccc3nc(Nc4cccc(Cl)c4)cc(C)c3c2)c1` the Potency was “inactive”. In the case of `Cc1ccc(C2=CC(c3ccc(Cl)cc3)n3nc(-c4ccc(C)cc4)nc3N2)cc1` (stereo not given), the Potency is reported as “inactive”. `Cc1ccc(C2(c3ccc(C)cc3)NC(=O)N(CC(=O)NCCCN3CCCC3=O)C2=O)cc1` was tested, and the Potency was “inactive”. In the case of `NC(Cc1ccc(C(F)(F)F)cc1)c1csc(NC(=O)Nc2ccccc2Cc2ccccc2)n1` (stereo not given), the Potency is reported as 35.5 µM (active). For `COc1ccc(Cl)cc1CNCCCSc1ncccn1`, the Potency was “inactive”. In the case of `Cc1nc(Nc2cccc(Cl)c2)c2oc3ccccc3c2n1`, the Potency is reported as “inactive”. `CC(C)(C)c1ccc(C(=O)CC(Sc2ccc(Cl)cc2)C(=O)O)cc1` (stereo not given) was tested, and the Potency was 39.8 µM (active). For `O=C(CN1C(=O)c2cccc3cccc1c23)NC1CCCC1`, the Potency was “inactive”. With `O=C(O)c1ccc(N/N=C/c2ccc(-c3cc(Cl)ccc3Cl)o2)cc1` the Potency was “inactive”. With `CCO/C(O)=C(/Sc1nc(-c2ccccc2)cc(-c2ccccc2)c1C#N)C(C)=O` the Potency was “inactive”. For `O=[N+]([O-])c1ccc(N/N=C/c2ccc(OCc3cccc4ccccc34)cc2)nc1`, the Potency was “inactive”. `Cc1ccc2nc(Cl)c(C#N)cc2c1` was tested, and the Potency was “inactive”. With `O=C(OCCC12CC3CC(CC(C3)C1)C2)c1ccc(NCc2cc(O)ccc2O)cc1` the Potency was 10 µM (active). `N#Cc1ccccc1CSc1nc2ccsc2c(=O)n1Cc1ccccn1` was tested, and the Potency was “inactive”. In the case of `CCN(CC)S(=O)(=O)c1cccc(C(=O)N/N=C(\C)c2ccc(O)cc2O)c1`, the Potency is reported as “inactive”. With `Cc1cc(N2CCN(C)CC2)nc2ccc(NC(=O)Nc3ccccc3)cc12` the Potency was 17.8 µM (active). With `CC(C)OCCCn1/c(=N/C(=O)c2cccs2)c(C#N)cc2c(=O)n3ccccc3nc21` the Potency was “inactive”. With `CC(C)(C)c1ccc(-n2nc(C#N)c(Cl)cc2=O)cc1` the Potency was 15.8 µM (active). In the case of `CCOc1ccccc1N(CC)C(=O)Cn1ncc2c(=O)oc3ccccc3c21`, the Potency is reported as “inactive”. For `Cc1ccc(-c2nc3sc(CCNC(=O)c4ccc(Br)o4)c(C)n3n2)cc1`, the Potency was 35.5 µM (active). `COc1cc(/C=C2\C(=N)N3N=C(S(C)(=O)=O)SC3=NC2=O)ccc1OCCOc1ccccc1C` was tested, and the Potency was “inactive”. For `CC(=O)Oc1c(-c2ccco2)oc2ccccc2c1=O`, the Potency was “inactive”. In the case of `Cc1cccc(C)c1NC(=O)NC1(C(=O)N2CCCCC2)CCCCC1`, the Potency is reported as “inactive”. For `Cc1cc(Sc2nc(NC(C)(C)C)nc(N3CCOCC3)n2)nc(Cl)n1`, the Potency was “inactive”. In the case of `Fc1ccc(-c2ncc3ccccn23)cc1`, the Potency is reported as “inactive”. With `O=S(=O)(O)c1cc(O)c(N=Nc2ccc(O)cc2O)c2ccccc12` the Potency was 22.4 µM (active). In the case of `CCCn1nc(NC(C)=O)c2cc3cccc(C)c3nc21`, the Potency is reported as “inactive”. With `COc1ccc(C)cc1NC(=O)C1CCCN1S(=O)(=O)c1ccccc1F` (stereo not given) the Potency was “inactive”. In the case of `CCOC(=O)c1cc2c(=O)n3ccccc3nc2n(CC2CCCO2)/c1=N/C(=O)/C=C/c1ccccc1` (stereo not given), the Potency is reported as “inactive”. `O=C1C(=O)c2c(C(=O)c3ccccc3)coc2-c2ccccc21` was tested, and the Potency was 35.5 µM (active). With `Cc1ccc(NC(=O)CNc2ccccc2CN(C)C2CCCCC2)cc1` the Potency was “inactive”. With `Clc1cccc(Cc2c(-c3ccco3)nc3ccc(Br)cn23)c1` the Potency was 31.6 µM (active). In the case of `O=c1cc(-c2ccccc2)c2ccc(O)cc2o1`, the Potency is reported as “inactive”. For `CCCN1C2CCCC1CC(N=C(S)Nc1cccc(C)c1)C2` (stereo not given), the Potency was “inactive”. `CCCCCc1c(-c2ccccc2F)ncn1CCc1ccccc1OC` was tested, and the Potency was 28.2 µM (active).

— ChEMBL document CHEMBL1201862, “PubChem BioAssay data set” (2004)
